From PubChem
HGIII-sPLA2 inh: Inhibits HGIII-sPLA2 liposome hydrolysis, primary screen; Q9NZ20; QFRET BODIPY PC-A2 liposome hydrolysis, fluorescence; inhibition, % at 12.2 µM; actives 0.56% (n = 370,000); AID 743126;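 active means inhibition above mean plus 3 SD of compounds lying within the high and low control bounds, cut at about 19% in these data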;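 further: 0% = median of test compound wells and 100% = no enzyme DMSO wells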
Target sequence (Q9NZ20 whole entry, looked up): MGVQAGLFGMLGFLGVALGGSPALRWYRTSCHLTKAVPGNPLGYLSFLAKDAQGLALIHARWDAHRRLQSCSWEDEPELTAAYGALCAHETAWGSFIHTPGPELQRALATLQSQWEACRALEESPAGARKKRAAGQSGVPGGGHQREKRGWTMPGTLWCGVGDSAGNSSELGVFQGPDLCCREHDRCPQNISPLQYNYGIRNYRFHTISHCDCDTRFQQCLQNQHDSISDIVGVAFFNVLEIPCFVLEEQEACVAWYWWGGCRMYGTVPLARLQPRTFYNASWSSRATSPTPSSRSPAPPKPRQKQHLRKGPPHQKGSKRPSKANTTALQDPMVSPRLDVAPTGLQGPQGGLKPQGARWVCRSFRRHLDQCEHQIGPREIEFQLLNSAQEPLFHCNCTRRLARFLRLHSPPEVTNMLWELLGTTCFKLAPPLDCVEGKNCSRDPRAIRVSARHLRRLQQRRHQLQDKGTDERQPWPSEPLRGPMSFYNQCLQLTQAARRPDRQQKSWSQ
SUMO Mot1 rescue: SUMOylation pathway inhibition by Mot1-301 growth rescue | S. cerevisiae Mot1-301 growth rescue, ATP luminescence, 38.5C; percent above DMSO median, 100 means doubled | growth rescue, % at 18.8 µM | actives 1% (n = 320,000) | AID 2716;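 active means every valid replicate shows activation above 250% relative to neutral control wells; inactive means the rest, any valid replicate at or below 250%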;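 further: OY570 slx delta 5 strain wells were the positive control but not used for scaling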
Efflux pump mplx: blocks antifungal efflux pumps in multiplex yeast assay; inhibition, % at 10 µM; S. cerevisiae Candida pump triplex, Nile Red efflux; actives 0.44% (n = 330,000);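 active means plate passing quality check with inhibition over a set limit, or well fluorescence over plate mean plus 4 SD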;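 further: Nile Red retained in pooled yeast measured as flow cytometry median fluorescence; 0% = buffer negative control and 100% = Enniatin B positive control; higher means more Nile Red kept so more efflux inhibition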
SKN-1 inh: C. elegans SKN-1 inhibition. actives 0.49% (n = 360,000). C. elegans VP596 Pgst-4::GFP/RFP ratio, acrylamide-induced, 24 h. inhibition, % at 21.8 µM;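 active means interference check ratio from 0.5 to 1.5 plus GFP to RFP signal ratio inhibition reaching or exceeding a fixed threshold, cut at about 30% in these data, passing the limit was not always enough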
hGIII sPLA2 conf: human GIII-sPLA2 inhibition, confirmation | shares compounds with HGIII-sPLA2 inh | recombinant hGIII-sPLA2, BODIPY PC-A2 QFRET fluorescence | inhibition, % at 12.2 µM | actives 34% (n = 2,000);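 active means mean inhibition across triplicates above the hit cutoff set in the earlier primary screen, cut at about 19% in these data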;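 further: 0% = enzyme with DMSO and 100% = DMSO wells lacking enzyme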
535nm interf: counter-screen for HGIII-sPLA2 inhibitors: 535nm fluorescence interference; inhibition, % at 12.2 µM; BODIPY FL product fluorescence interference, QFRET; actives 8.5% (n = 2,000); AID 743282; shares compounds with HGIII-sPLA2 inh;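 active means average inhibition above the solvent-only control mean plus 3 SD, cut at about 6% in these data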;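 further: 0% = DMSO with substrate plus product and 100% = DMSO with substrate alone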
535nm interf DR: counter-screen for HGIII-sPLA2 inhibitors: 535nm fluorescence interference, dose response | 240 tested, under 10 active | AID 743455 | IC50, µM | BODIPY FL product fluorescence interference, cell-free | shares compounds with HGIII-sPLA2 inh;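 active means IC50 at or below 10 µM; inactive means IC50 above 10 µM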
The depositor's hits bear a star; . = no result given; ! = not active in a repeat. A selection: hits, their analogues and other compounds. The true share with any hit is near 2.2%.

SMILES | HGIII-sPLA2 inh | SUMO Mot1 rescue | Efflux pump mplx | SKN-1 inh | hGIII sPLA2 conf | 535nm interf | others
COC(=O)C1=CN(c2ccc(N3CCOCC3)cc2)C(N)=C(C#N)C1c1cccc(OC)c1OC (configuration not stated) | 20.1* | . | . | 15.5 | -4.9 | -20.5
CN1CCc2c(sc3nc(NCCO)n(-c4cccc(Cl)c4)c(=O)c23)C1 | 0.3 | -9.4 | 0.0 | 12.7 | . | .
CC(=O)Nc1ccc(NC(=O)c2ccco2)cc1 | -1.6 | 11.5 | -0.1 | -1.3 | . | .
COc1ccc(C(=O)N/N=C/c2ccc(OC)c(COc3ccccc3)c2)cc1 | -3.9 | 704.7 | -0.1 | -7.0 | . | .
CN(C)c1cccc2c1C(=O)c1ccccc1C2=O | 25.5* | -17.0 | 0.0 | 29.5 | 32.6* | 6.6*
CCn1c(=S)sc2c(=O)n(CC(=O)Nc3cccc(OC)c3)c(C)nc21 | 1.3 | -9.9 | 0.1 | -7.8 | . | .
CC(C)CC(=O)Nc1ccc(C(=O)COC(=O)C2=COCCO2)cc1 | -2.1 | -6.6 | 0.3 | -2.2 | . | .
CN1CCC(N2CCN(C3CN(C4CCCC4)S(=O)(=O)C3)CC2)CC1 (configuration not stated) | 0.0 | . | . | 8.9 | . | .
CCC(=O)NC(=S)NNC(=O)c1ccccc1[N+](=O)[O-] | -3.9 | . | 0.5 | 12.7 | . | .
CS(=O)(=O)N1CCN(c2nc3ccc(Cl)cc3s2)CC1 | 22.7* | 5.6 | 0.0 | -1.2 | -2.6 | -7.3
COc1ccc(C2NCCc3c2[nH]c2ccccc32)cc1CSc1nc2ccccc2s1 (configuration not stated) | 19.8* | 35.1 | 0.7 | -1.4 | -2.3 | -3.9
Cc1ccc2c(c1)=N/C(=N\c1[nH]c(O)c3ccccc13)N=2 | 8.7 | . | . | 4.7 | . | .
O=C(Nc1ccc(CN2CCOCC2)cc1)c1ccccc1F | 5.0 | 49.7 | 0.0 | -13.7 | . | .
CCC(/C=N/NC(=O)C(N)=O)CC | 5.1 | 7.4 | 0.1 | 3.2 | . | .
Cc1cccc(NC(=S)NNC(=O)c2csc(C)c2)c1 | 26.9* | -4.2 | 0.0 | 3.5 | 38.3* | -0.1 | 535nm interf DR=>122
CC(C)C(=O)Nc1ccc(C(=O)NNC(=S)NC(=O)c2ccccc2[N+](=O)[O-])cc1 | 20.7* | -1.0 | -0.1 | -1.2 | 18.2 | -3.7
CCCOc1ccc(C(=O)NNC(=S)NC(=O)c2ccco2)cc1 | 30.5* | -9.5 | -0.2 | -7.2 | 34.0* | -8.0 | 535nm interf DR=>122
Cc1cc(C)cc(OCC(=O)NNC(=S)NC(=O)C2CC2)c1 | 17.8 | -2.3 | 0.1 | 18.7 | . | .
O=C1Nc2ccc(Br)cc2/C1=C/C(=O)c1ccc2c(c1)OCO2 | 25.6* | -12.1 | 0.0 | -6.5 | 42.2* | 14.4*
CCCCCCCc1n[nH]c(=S)n1Cc1ccccc1 | 15.6 | -11.7 | -0.1 | -0.6 | . | .
CCOc1ccc(OCC)c(NC(=O)CCCN2C(=S)NC(C)(C)CC2C)c1 (configuration not stated) | 24.9* | -13.9 | -0.1 | 9.2 | 23.7* | -12.7
Cc1ccc(Nc2cc(=O)oc3ccccc23)c(C)c1 | -4.1 | -5.8 | -0.1 | -6.1 | . | .
CCCOc1ccc(C(=O)NNC(=S)NC(=O)c2ccccc2[N+](=O)[O-])cc1 | 21.2* | 2.7 | -0.2 | 2.5 | 31.1* | -4.0
Cc1ccc(S(=O)(=O)NC(=O)C2(C)CCN2C(=O)c2ccccc2)nc1 (configuration not stated) | 17.1 | . | . | -6.1 | . | .
COc1cccc(N=NC2C(=O)N(C(N)=S)N=C2C)c1 (configuration not stated) | 23.1* | -0.4 | -0.1 | -4.2 | 13.5 | -1.7
SMILES | HGIII-sPLA2 inh | SUMO Mot1 rescue | Efflux pump mplx | SKN-1 inh | hGIII sPLA2 conf | 535nm interf | others
CCC1=NN2C(=N)/C(=C\c3ccc(SCc4ccco4)o3)C(=O)N=C2S1 | -8.7 | 7.7 | 0.1 | 49.6 | . | .
COCC(=O)N(c1ccc(C(C)C)cc1)C1C=CS(=O)(=O)C1 (configuration not stated) | 19.3* | -0.5 | 0.0 | 11.8 | -4.0 | -8.3
Cc1ccc(C(Nc2ccccc2)c2ccc3ccc(C)nc3c2O)c(C)c1 (configuration not stated) | 9.8 | . | . | . | . | .
Cn1cc(Cl)c(C(=O)NNC(=S)NCc2ccco2)n1 | 29.7* | 1.0 | -0.1 | 5.2 | 25.0* | 6.3*
CCOC(=O)c1oc2ccccc2c1COC(=O)CNC(=O)c1ccccc1F | 3.0 | . | . | -0.5 | . | .
CCOC(=O)CCCCCC(=O)Nc1ccc2c(c1)CC(=O)N([C@H](C)CO)C[C@H](C)[C@H](CN(C)S(=O)(=O)c1ccc(OC)cc1)O2 | -43.1 | 14.9 | 0.8 | 11.7 | . | .
Cc1cc(=O)oc2c3c(cc(OCC(=O)N4CCC[C@H]4C(=O)O)c12)OC(C)(C)CC3 | 5.7 | 298.7 | 0.2 | 14.3 | . | .
Cc1noc(C)c1COc1cccc(C(=O)OCC(=O)NCCN2C(=O)CSC2=O)c1 | -2.8 | -2.2 | 0.1 | 2.7 | . | .
CCOC(=O)c1sc(=S)n(-c2ccc(OC)cc2)c1N | 24.9* | -9.1 | 0.0 | 16.0 | 14.6 | -1.0
CC1CC(C)(C)NC(=S)N1CC(=O)NCc1ccccc1Cl (configuration not stated) | 30.0* | 367.4 | 3.3 | -0.6 | 9.2 | 0.6
CN(C)c1ccc(C(=O)OCc2ccccc2)cc1 | 11.7 | . | -0.1 | 0.4 | . | .
O=C(CSc1nc2ccccc2s1)NNC(=S)Nc1ccc(Cl)cc1 | 25.6* | -22.1 | -0.2 | -2.6 | 6.8 | 3.1
O=C(CSCc1ccccc1Cl)Nc1ccc(C(=O)O)cc1 | 2.6 | -5.0 | 0.0 | -12.0 | . | .
Cc1ccc(C)c(NC(=S)N2C3CCCC2CC(NC(=O)C2CC2)C3)c1 (configuration not stated) | 21.3* | 9.5 | 0.1 | 11.6 | 2.1 | -1.1
Cc1cc(N(C)C)ccc1N=Nc1ccc(N)cc1 | 26.1* | 17.1 | 0.0 | 96.8* | 38.2* | 17.6*
CCc1cc(C(=O)Nc2nc(-c3ccccn3)cs2)sc1C | 21.3* | 11.3 | 0.3 | 4.3 | 25.2* | 2.6
COc1ccc(NC(=S)NC(NC(=O)c2cccc(Cl)c2)C(Cl)(Cl)Cl)c([N+](=O)[O-])c1 (configuration not stated) | 28.9* | . | -0.2 | 19.1 | 52.1* | 11.8*
CC(C)OC(=O)c1c(N)sc2c1CCCC2 | 19.9* | 1.0 | -0.1 | 7.8 | 18.0 | -3.9
CC(C)(C)c1ccc(Oc2ncccc2NC(=O)c2cccs2)cc1 | -0.8 | -1.5 | -0.1 | -0.6 | . | .
O=C(N[C@H](C(=O)N1CCC[C@H]1C(=O)NC1CCCC1)c1ccccc1)C1CC1 | -2.5 | . | . | . | . | .
S=c1[nH]nc(-c2ccc(Cl)cc2)n1/N=C/C=C/c1ccco1 | 24.7* | -28.2 | 0.1 | 11.7 | 29.8* | 3.2
Cc1cccc(OCC(=O)Nc2sc3c(c2C#N)CCC3)c1 | 22.6* | -12.1 | 0.0 | 7.2 | 15.6 | -6.6
